Bead autofluor – flagged as autofluorescent in microsphere protease counterscreen | compound autofluorescence counterscreen, microsphere flow cytometry; active compounds read high | fluorescence intensity (no concentration beside the values) | actives 3.1% (n = 360,000) | AID 624483; in the data active means fluorescence intensity above about 16000; inconclusive means no clear call, values can overlap the other calls
3CLpro inhibitor – SARS-CoV 3CLpro protease inhibitors, primary screen, biochemical, quenched FRET; recombinant SARS-CoV 3CLpro, quenched FRET peptide cleavage; Replicase polyprotein 1ab (Severe acute respiratory syndrome coronavirus), P0C6X7; AID 1706, 2009; inhibition, % at 6 µM; actives 0.14% (n = 290,000); in the data active means inhibition above about 12%
Anthrax LF prot – Bacillus anthracis LF protease inhibitors, primary screen, biochemical, multiplex microsphere, MLPCN library; Lethal factor (Bacillus anthracis), P15917; multiplex microsphere protease cleavage assay; inhibition, % at 10 µM; actives 0.12% (n = 360,000); in the data active means inhibition above about 30%; inconclusive means no clear call, values can overlap the other calls; further: plate controls were buffer without enzyme for full effect and enzyme alone for no effect
Target sequence (P15917 whole entry, looked up): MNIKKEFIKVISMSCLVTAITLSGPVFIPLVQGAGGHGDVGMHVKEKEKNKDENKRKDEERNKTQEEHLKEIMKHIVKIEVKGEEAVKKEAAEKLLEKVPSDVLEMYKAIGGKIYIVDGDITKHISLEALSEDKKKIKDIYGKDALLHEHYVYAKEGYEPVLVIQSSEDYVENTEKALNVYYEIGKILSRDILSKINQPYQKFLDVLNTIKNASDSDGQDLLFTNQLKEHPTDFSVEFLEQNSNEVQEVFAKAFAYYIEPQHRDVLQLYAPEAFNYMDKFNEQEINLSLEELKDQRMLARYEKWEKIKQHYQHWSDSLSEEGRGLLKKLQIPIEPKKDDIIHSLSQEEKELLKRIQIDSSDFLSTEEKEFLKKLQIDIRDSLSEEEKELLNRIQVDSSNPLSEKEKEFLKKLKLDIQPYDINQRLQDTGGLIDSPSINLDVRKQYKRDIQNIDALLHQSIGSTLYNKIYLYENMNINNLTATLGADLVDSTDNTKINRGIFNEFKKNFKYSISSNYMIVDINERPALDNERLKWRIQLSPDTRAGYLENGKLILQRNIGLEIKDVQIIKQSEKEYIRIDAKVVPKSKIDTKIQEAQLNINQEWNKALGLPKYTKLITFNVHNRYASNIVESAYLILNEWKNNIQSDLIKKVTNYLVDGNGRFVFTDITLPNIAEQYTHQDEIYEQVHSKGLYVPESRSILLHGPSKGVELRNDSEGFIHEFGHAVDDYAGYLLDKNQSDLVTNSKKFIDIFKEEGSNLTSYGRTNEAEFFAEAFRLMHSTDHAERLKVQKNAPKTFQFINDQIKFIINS
CCHF vOTU inh-1 – CCHFV vOTU protease inhibitors, primary screen, biochemical, Pep-AMC substrate, fluorescence; inhibition, % at 11.5 µM; AID 651958, 2012; actives 0.55% (n = 370,000); Crimean-Congo hemorrhagic fever virus L polyprotein viral ovarian tumor (vOTU) protease …; further: 0% = vehicle wells with enzyme and 100% = no enzyme wells
BoNT-A LC inh2 – BoNT/A light chain protease inhibitors, primary screen, biochemical, flow cytometry, MLPCN library | Botulinum neurotoxin type A light chain protease (Clostridium botulinum A str. ATCC 3502) | multiplex microsphere protease substrate cleavage | inhibition, % at 10 µM | actives 0.17% (n = 360,000); in the data active means inhibition above about 30%; inconclusive means no clear call, values can overlap the other calls; further: plate controls were buffer without enzyme for full effect and enzyme alone for no effect
BoNT F protease – BoNT/F light chain protease inhibitors, primary screen, biochemical, flow cytometry, MLPCN library; Multiplex microsphere protease cleavage assay; actives 0.22% (n = 360,000); Botulinum neurotoxin type F light chain protease (Clostridium botulinum); inhibition, % at 10 µM; in the data active means inhibition above about 35%, passing the limit was not always enough; inconclusive means no clear call, values can overlap the other calls; further: plate controls were buffer without enzyme for full effect and enzyme alone for no effect
CCHF vOTU inh-2 – CCHFV vOTU protease inhibitors, confirmation, biochemical, Pep-AMC substrate, fluorescence | Recombinant CCHFV vOTU | shares compounds with CCHF vOTU inh-1 | inhibition, % at 11.5 µM | actives 17% (n = 1,900)
Numbers without * were called inactive; ? = inconclusive; . = not tested or not shown. The list is not random: actives were taken first. Their share in the collection is about 3.9%. Unless noted, no stated cut-off is given here; in the data, active means inhibition above about 30%; inactive means the rest.

SMILES | Bead autofluor | 3CLpro inhibitor | Anthrax LF prot | CCHF vOTU inh-1 | BoNT-A LC inh2 | BoNT F protease | CCHF vOTU inh-2
Cc1ccc(C(=O)Nc2ccc(NC(=O)c3ccccc3Cl)c(C)c2)cc1 | 3920 | . | 2.1 | 4.1 | -0.4 | 6.4 | .
O=C1c2ccccc2C(=O)C12OC2c1cccc2ccccc12 (stereo not drawn) | 2550 | -0.7 | 0.7 | 86.5* | 1.8 | 1.2 | 48.0*
Cc1cccc(NC2=C(NC(=O)c3ccccc3)C(=O)c3ccccc3C2=O)c1 | 2215 | 4.6 | -3.6 | 67.9* | -0.4 | -10.0 | 36.6*
COc1ccc(CNC(=O)Cn2nc(C(F)(F)F)c3c2CCC3)cc1 | 8974 | -1.8 | -16.8 | 8.7 | -0.2 | -4.7 | .
CCOc1ccc(CCNC(=O)c2ccc(Cl)c(S(=O)(=O)N3CCOCC3)c2)cc1OCC | . | . | . | 41.7* | . | . | 1.1
O=C1C2CCCN2C(c2cccs2)N1c1ccc(Cl)cc1 (stereo not drawn) | 4218 | -6.2 | -1.6 | 31.2* | 1.0 | 33.3 | -11.2
O=C(c1ccco1)[C@@H]1[C@@H]2C(=O)N(c3ccc(Br)cc3)C(=O)[C@@H]2C2c3ccccc3C=CN21 (stereo partly drawn) | 3388 | -0.8 | 4.4 | 93.1* | 0.3 | 2.7 | 84.3*
CC1Cc2ccccc2N1CC(=O)NC(=O)NC1CCCCC1 (stereo not drawn) | 4077 | 10.5 | 3.7 | 31.3* | 3.9 | -3.8 | -12.9
CCc1nc2c(s1)CCc1onc(-c3ccc(Cl)cc3)c1-2 | 2991 | . | -3.6 | 5.7 | 0.2 | -9.4 | .
O=C(O)/C=C/c1ccc(S(=O)(=O)Nc2ccc3[nH]c(=O)[nH]c3c2)cc1 | 3262 | -8.3 | -8.3 | 33.2* | -3.9 | 3.4 | -3.9
O=[N+]([O-])c1ccc(O)c(/C=N/n2c(-c3ccccc3)n[nH]c2=S)c1 | 3399 | -2.0 | 10.7 | -6.7 | 1.4 | 8.7 | .
Clc1ccc(C2=NN(c3ccccc3)C(c3ccco3)C2)cc1 (stereo not drawn) | . | 5.4 | . | -24.6 | . | . | .
O=C(Nc1cccc(Cl)c1)c1ccccc1 | 2916 | . | 6.6 | 0.8 | 0.3 | -6.1 | .
CN(C)S(=O)(=O)c1cccc(NC(=S)Nc2ccc(Cl)cc2Cl)c1 | . | 3.6 | . | 1.2 | . | . | .
Cc1c2c(nc3ccccc13)CC(C)(C)CC2=O | 4333 | -0.4 | 0.7 | -4.4 | -0.3 | -0.9 | .
CCc1noc(C)c1C(=O)N(C)CC(=O)Nc1ccccc1C(F)(F)F | . | . | . | 35.9* | . | . | -1.5
CC1CC(C)CN(c2ccc(-n3cnnn3)cc2[N+](=O)[O-])C1 (stereo not drawn) | 2661 | -2.1 | -2.1 | -4.0 | 0.0 | -4.9 | .
CC(=O)[C@@H]1[C@@H]2C(=O)N(c3ccc(F)c(Cl)c3)C(=O)[C@@H]2C2c3ccccc3C=CN21 (stereo partly drawn) | . | 1.0 | . | 95.4* | . | . | 75.1*
O=C(Nc1ccc(Br)cc1)c1cccnc1N1CCOCC1 | 5509 | 2.4 | -5.4 | 4.2 | -0.9 | -4.9 | .
Cc1ccc(S(=O)(=O)Nc2ccccc2-c2ccccc2NS(=O)(=O)c2ccc(C)cc2)cc1 | 2253 | 14.0* | -1.5 | 30.4* | -0.4 | -13.6 | 13.2
Cc1cc2c(C(C)C)c(O)c(O)c(C=O)c2c(O)c1-c1c(C)cc2c(C(C)C)c(O)c(O)c(C=O)c2c1O | 5135 | 4.9 | 3.7 | 63.3* | 0.4 | 3.6 | 31.0*
CC(=O)Oc1ccc(/C=C2/C(=O)N(c3ccccc3)N=C2C)cc1 | 3293 | 1.4 | -22.9 | 103.1* | 0.8 | 11.4 | -11.6
Nn1c(SCC(=O)NC2CCCCC2)nnc1-c1cc(-c2ccc(Cl)cc2)n[nH]1 | . | . | . | -1.4 | . | . | .
COCc1cn([C@H]2C[C@@H]3O[C@H](CO)CC[C@@H]3O[C@@H]2CCc2ccc(-c3ccc(OC)cc3)cc2)nn1 | . | . | . | -1.3 | . | . | .
CCc1nc2ccc(C(=O)NCCCn3ccnc3)cn2c1N(C)Cc1nccs1 | 3861 | . | -5.8 | 8.9 | -0.2 | 7.0 | .
Cc1ccc(S(=O)(=O)NCCOc2cc(C)ccc2C)cc1 | 4852 | 1.0 | 2.7 | 30.3* | -1.7 | -3.5 | -8.5

High-throughput results (PubChem)
